Measured values as given in PubChem BioAssay (NCI).
This is part of a sample that, as a whole, favours compounds with a hit. Of some 83,000 tested, about 20% had one in any assay.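 48-hour exposure, single concentration, 96-well plates; percent growth endpoint where 0 means no net growth. Active: below 10.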 Calls of active or inactive are those of the source.

Experiments:
Test in all cases: NCI-60 one-dose screen, 48 h (100 = growth as untreated, 0 = no growth, -100 = all killed)
Conditions in all cases: 10 µM unless noted
NCI-H23 lung = test system: NCI-H23 lung
NCI-H226 lung = test system: NCI-H226 lung
NCI-H322M lung = test system: NCI-H322M lung
HOP-62 NSCLC = test system: HOP-62 NSCLC
NCI-H460 lung = test system: NCI-H460 lung
HOP-92 NSCLC = test system: HOP-92 NSCLC
NCI-H522 lung = test system: NCI-H522 lung
A549/ATCC NSCLC = test system: A549/ATCC NSCLC
786-0 renal = test system: 786-0 renal
COLO 205 colon = test system: COLO 205 colon
DU-145 prostate = test system: DU-145 prostate
K-562 leukemia = test system: K-562 leukemia
MALME-3M melanoma = test system: MALME-3M melanoma
MDA-MB-231 breast = test system: MDA-MB-231 breast
RXF 393 renal = test system: RXF 393 renal
SF-268 CNS = test system: SF-268 CNS
SF-295 CNS = test system: SF-295 CNS
SF-539 CNS = test system: SF-539 CNS
UACC-257 melanoma = test system: UACC-257 melanoma
M14 melanoma = test system: M14 melanoma

Measured: growth

O=C1c2c(c3c4ccccc4[nH]c3c3ccc4ccccc4c23)C(=O)N1CCN1CCOCC1
active: NCI-H460 lung 2.17%
inactive: NCI-H23 lung 32.6% | NCI-H226 lung 61.4% | NCI-H322M lung 51.8% | HOP-62 NSCLC 45.8% | HOP-92 NSCLC 66.1% | NCI-H522 lung 29.1% | A549/ATCC NSCLC 28.8% | 786-0 renal 52.5% | COLO 205 colon 55.5% | DU-145 prostate 39.7% | K-562 leukemia 10.9% | MALME-3M melanoma 44.5% | MDA-MB-231 breast 69.5% | RXF 393 renal 18% | SF-268 CNS 56.8% | SF-295 CNS 29.1% | SF-539 CNS 51.7% | UACC-257 melanoma 79.7% | M14 melanoma 36.8%

COC(=O)c1c(C)c2n(c1C)C(=O)C(c1ccccc1)=C2
inactive: NCI-H23 lung 68.9% | NCI-H226 lung 61.8% | NCI-H322M lung 94.5% | HOP-62 NSCLC 72.7% | NCI-H460 lung 89.5% | HOP-92 NSCLC 65.8% | NCI-H522 lung 61.9% | A549/ATCC NSCLC 39.6% | 786-0 renal 94.3% | COLO 205 colon 79.3% | DU-145 prostate 97.9% | K-562 leukemia 74.8% | MALME-3M melanoma 82.1% | MDA-MB-231 breast 60.5% | RXF 393 renal 82.3% | SF-268 CNS 103% | SF-295 CNS 79.9% | SF-539 CNS 87.6% | UACC-257 melanoma 18.1% | M14 melanoma 86.3%

CCN(CC)c1ccc(\C=N/N=C(N)/C(N)=N\N=C/c2ccc(N(CC)CC)cc2)cc1
inactive: NCI-H23 lung 94.9% | NCI-H226 lung 103% | NCI-H322M lung 105% | HOP-62 NSCLC 93.1% | NCI-H460 lung 109% | HOP-92 NSCLC 116% | NCI-H522 lung 92.2% | A549/ATCC NSCLC 104% | 786-0 renal 113% | COLO 205 colon 106% | DU-145 prostate 110% | K-562 leukemia 99.3% | MALME-3M melanoma 93.9% | MDA-MB-231 breast 112% | RXF 393 renal 109% | SF-268 CNS 105% | SF-295 CNS 98.9% | SF-539 CNS 107% | UACC-257 melanoma 104% | M14 melanoma 110%

C=C(C)[C@@H]1CC[C@]2(CO)CC[C@]3(C)[C@H](CC[C@@H]4[C@@]5(C)CC[C@H](NCO)C(C)(C)[C@@H]5CC[C@]43C)[C@@H]12
active: NCI-H23 lung -20.9% | NCI-H322M lung -83.7% | HOP-62 NSCLC -61.9% | NCI-H460 lung -86.1% | NCI-H522 lung -42.7% | A549/ATCC NSCLC -45.7% | 786-0 renal -94% | COLO 205 colon -57.1% | DU-145 prostate -69.2% | K-562 leukemia 0.949% | MALME-3M melanoma -81.2% | MDA-MB-231 breast -86.2% | RXF 393 renal -79.3% | SF-539 CNS -95.6% | UACC-257 melanoma -51.6% | M14 melanoma -62.2%
inactive: NCI-H226 lung 72.5% | HOP-92 NSCLC 42.2% | SF-268 CNS 59.1% | SF-295 CNS 57.4%

C=C(C)[C@@H]1CCC[C@]2(COS(=O)(=O)c3ccc(C)cc3)CC[C@]3(C)[C@@H](CC[C@@H]4[C@@]5(C)CCCNC(C)(C)[C@@H]5CC[C@]43C)[C@@H]12
inactive: NCI-H23 lung 25.7% | NCI-H226 lung 82.1% | NCI-H322M lung 39.7% | HOP-62 NSCLC 69% | HOP-92 NSCLC 19% | SF-268 CNS 48.2% | SF-539 CNS 71.9% | UACC-257 melanoma 58.5%
active: NCI-H460 lung -49.1% | NCI-H522 lung -41% | A549/ATCC NSCLC -12% | 786-0 renal -77.5% | COLO 205 colon -86.1% | DU-145 prostate 0.903% | K-562 leukemia -33.4% | MALME-3M melanoma 4.1% | MDA-MB-231 breast -10.3% | RXF 393 renal -79.9% | SF-295 CNS -11.5% | M14 melanoma -20.6%

CC(C)=CCCC(C)c1ccc(C)c2c1OCN(CCCCCO)C2 (stereo not given)
inactive: NCI-H23 lung 91.3% | NCI-H226 lung 98.4% | NCI-H322M lung 102% | HOP-62 NSCLC 92.5% | NCI-H460 lung 81.1% | HOP-92 NSCLC 27.7% | A549/ATCC NSCLC 82.5% | 786-0 renal 69.5% | COLO 205 colon 90% | DU-145 prostate 109% | K-562 leukemia 31.1% | MALME-3M melanoma 93.6% | MDA-MB-231 breast 93.4% | RXF 393 renal 90.1% | SF-268 CNS 97.5% | SF-295 CNS 110% | SF-539 CNS 84.5% | UACC-257 melanoma 78.4% | M14 melanoma 84.2%
active: NCI-H522 lung -1.75%

c1ccc(-c2oc(-c3ccccc3)c(CN3CCCCC3)c2CN2CCCCC2)cc1
active: HOP-92 NSCLC 4.02% | NCI-H522 lung 2.64% | COLO 205 colon 6.83% | K-562 leukemia 7.49% | MALME-3M melanoma -12.5% | RXF 393 renal 2.14% | M14 melanoma 1.67%
inactive: NCI-H23 lung 26% | NCI-H226 lung 47.5% | NCI-H322M lung 52.9% | HOP-62 NSCLC 54.2% | NCI-H460 lung 24.8% | A549/ATCC NSCLC 56.2% | 786-0 renal 38.7% | DU-145 prostate 57.7% | MDA-MB-231 breast 29.6% | SF-268 CNS 57.9% | SF-295 CNS 37.3% | SF-539 CNS 46.7% | UACC-257 melanoma 15.8%

C=C(CBr)[C@@H]1CC[C@]2(C(=O)O)CC[C@]3(C)[C@H](CC[C@@H]4[C@@]5(C)CCC(=O)C(C)(C)[C@@H]5CC[C@]43C)[C@@H]12
inactive: NCI-H23 lung 85.8% | NCI-H226 lung 73.2% | NCI-H322M lung 92.2% | HOP-62 NSCLC 112% | NCI-H460 lung 81.3% | HOP-92 NSCLC 72.3% | NCI-H522 lung 46.5% | A549/ATCC NSCLC 57.7% | 786-0 renal 106% | COLO 205 colon 99.9% | DU-145 prostate 86.1% | K-562 leukemia 50.4% | MALME-3M melanoma 89.4% | MDA-MB-231 breast 81% | RXF 393 renal 85.9% | SF-268 CNS 83.1% | SF-295 CNS 79.2% | SF-539 CNS 99.2% | UACC-257 melanoma 80.2% | M14 melanoma 80%
